According to PubChem BioAssay AID1159580 (chemical genetic matrix, 2015):
Where “and” joins values, the source holds several entries; their conditions need not be identical. Equal values may be shown once. The whole screen tested about 5,500 compounds, of which about 2,000 (36%) were called active. Inconclusive results (about 18%) are left out. Cut-off read from the data, not from the text of the source: active = normalized growth mostly below about 0.91 (no sharp cut-off); inconclusive = no clear call, values can overlap the other calls; inactive = mostly above about 0.92. This is one part of the list.

Assay: chemical genetic growth profiling, strain panel (AID 1159580);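 note: tested at 20 µM; growth read once vehicle control cultures reached saturation at 30 °C; 1 = growth at the plate median or of vehicle wells; lower values mean less growth of the strain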
Settings: S. cerevisiae deletion strains, growth OD

Measured: normalized growth

CC1=C(CC(=O)O)c2cc(F)ccc2/C1=C\c1ccc(S(C)=O)cc1 (stereo unspecified)
inactive: locus YAL013W, strain DEP1, stronger effect = lower value 1 | locus YAL021C, strain ccr4, stronger effect = lower value 1.02 | locus YAL026C, strain drs2, stronger effect = lower value 1.02 | locus YAL030W, strain snc1, stronger effect = lower value 1.01 | locus YAL040C, strain CLN3, stronger effect = lower value 0.99 | locus YBL061C, strain skt5, stronger effect = lower value 1.02 | locus YBR009C, strain hhf1, stronger effect = lower value 1.01 | locus YBR021W, strain FUR4, stronger effect = lower value 1.03 | locus YBR023C, strain chs3, stronger effect = lower value 1.02 | locus YBR171W, strain sec66, stronger effect = lower value 1.02 | locus YBR229C, strain ROT2, stronger effect = lower value 1 | locus YBR231C, strain swc5, stronger effect = lower value 1.03 | locus YBR279W, strain paf1, stronger effect = lower value 1.01 | locus YCL011C, strain gbp2, stronger effect = lower value 1.03 | locus YCL016C, strain dcc1, stronger effect = lower value 1.01 | locus YCL029C, strain bik1, stronger effect = lower value 1.02 | locus YCL061C, strain MRC1 (second series), stronger effect = lower value 1.01 | locus YCL061C, strain MRC1, stronger effect = lower value 1.02 | locus YCL069W, strain vba3, stronger effect = lower value 1.02 | locus YCR088W, strain abp1, stronger effect = lower value 1.02 | locus YDL005C, strain med2, stronger effect = lower value 1.02 | locus YDL035C, strain GPR1, stronger effect = lower value 1.01 | locus YDL040C, strain nat1, stronger effect = lower value 1.01 | locus YDL074C, strain BRE1, stronger effect = lower value 0.981 | locus YDL101C, strain DUN1, stronger effect = lower value 1.01 | locus YDL134C, strain PPH21, stronger effect = lower value 0.999 | locus YDL185W, strain tfp1, stronger effect = lower value 1 | locus YDL192W, strain arf1, stronger effect = lower value 1.02 | locus YDR001C, strain nth1, stronger effect = lower value 1.02 | locus YDR069C, strain doa4, stronger effect = lower value 1.01 | locus YDR101C, strain arx1, stronger effect = lower value 1.06 | locus YDR137W, strain rgp1, stronger effect = lower value 1.02 | locus YDR150W, strain NUM1, stronger effect = lower value 0.996 | locus YDR159W, strain sac3, stronger effect = lower value 1.02 | locus YDR162C, strain NBP2, stronger effect = lower value 1.01 | locus YDR195W, strain ref2 1.04 | locus YDR297W, strain sur2, stronger effect = lower value 1.02 | locus YDR318W, strain mcm21, stronger effect = lower value 1.02 | locus YDR334W, strain swr1, stronger effect = lower value 1.02 | locus YDR335W, strain msn5, stronger effect = lower value 1.01 | locus YDR363W, strain ESC2, stronger effect = lower value 0.995 | locus YDR388W, stronger effect = lower value 1.03 | locus YDR392W, strain spt3, stronger effect = lower value 0.996 | locus YDR502C, strain sam2, stronger effect = lower value 1.02 | locus YEL003W, strain gim4, stronger effect = lower value 1.02 | locus YEL037C, strain rad23, stronger effect = lower value 1.02 | locus YEL061C, strain CIN8 (second series), stronger effect = lower value 1.03 | locus YEL061C, strain CIN8, stronger effect = lower value 1.01 | locus YER002W, strain NOP16, stronger effect = lower value 0.993 | locus YER015W, strain faa2, stronger effect = lower value 1.01 | locus YER016W, strain bim1, stronger effect = lower value 1 | locus YER110C, stronger effect = lower value 1.03 | locus YER111C, strain swi4, stronger effect = lower value 1.03 | locus YER155C, strain BEM2 (second series), stronger effect = lower value 1.03 | locus YER155C, strain BEM2, stronger effect = lower value 1.01 | locus YER167W, strain BCK2, stronger effect = lower value 1.01 | locus YFR010W, strain ubp6, stronger effect = lower value 1.02 | locus YGL078C, strain dbp3, stronger effect = lower value 1.02 | locus YGL086W, strain mad1, stronger effect = lower value 1.01 | locus YGL167C, strain pmr1, stronger effect = lower value 1.03 | locus YGL173C, strain kem1, stronger effect = lower value 1.02 | locus YGL227W, strain vid30, stronger effect = lower value 1.03 | locus YGL240W, strain doc1, stronger effect = lower value 1.01 | locus YGL248W, strain PDE1, stronger effect = lower value 0.999 | locus YGL253W, strain hxk2, stronger effect = lower value 1.02 | locus YGR078C, strain PAC10, stronger effect = lower value 1.01 and 0.998 | locus YGR135W, strain pre9, stronger effect = lower value 1 | locus YGR229C, strain SMI1, stronger effect = lower value 0.977 | locus YGR252W, strain gcn5, stronger effect = lower value 0.982 | locus YHR013C, strain ard1, stronger effect = lower value 1.03 | locus YHR027C, strain rpn1, stronger effect = lower value 1.02 | locus YHR030C, strain SLT2, stronger effect = lower value 1.01 and 0.982 | locus YHR079C, strain IRE1 (second series), stronger effect = lower value 1.03 | locus YHR079C, strain IRE1, stronger effect = lower value 0.988 | locus YHR094C, strain hxt1, stronger effect = lower value 1.02 | locus YHR129C, strain ARP1, stronger effect = lower value 0.996 | locus YHR142W, strain chs7, stronger effect = lower value 1.02 | locus YHR200W, strain rpn10, stronger effect = lower value 1.03 | locus YIL066C, strain RNR3, stronger effect = lower value 1 | locus YIL073C, strain SPO22, stronger effect = lower value 1.04 | locus YIL125W, strain kgd1, stronger effect = lower value 1.02 | locus YIR030C, strain dcg1, stronger effect = lower value 1.02 | locus YJL092W, strain hpr5, stronger effect = lower value 1.02 | locus YJL095W, strain BCK1 (second series), stronger effect = lower value 1.02 | locus YJL095W, strain BCK1, stronger effect = lower value 0.992 and 0.97 | locus YJL115W, strain asf1, stronger effect = lower value 1.03 | locus YJL129C, strain trk1, stronger effect = lower value 1.03 | locus YJL134W, strain LCB3, stronger effect = lower value 1.01 | locus YJL154C, strain vps35, stronger effect = lower value 1.02 | locus YJL164C, strain tpk1, stronger effect = lower value 1.01 | locus YJL166W, strain qcr8, stronger effect = lower value 1.01 | locus YJL168C, strain set2, stronger effect = lower value 1.02 | locus YJL187C, strain SWE1 (second series), stronger effect = lower value 1.01 | locus YJL187C, strain SWE1, stronger effect = lower value 1.02 | locus YJR043C, strain POL32, stronger effect = lower value 1 | locus YJR066W, strain TOR1, stronger effect = lower value 0.924
